Experimental data published in PubChem BioAssay (NCI).
Compounds without any hit were thinned out: in the full panel of roughly 83,000, 20% have a hit.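 Single-dose data. Exposure time 48 hours. Values below 10 considered active.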 A number with no mark means an inactive call. Activity calls are given as the source filed them.

Assays:
Assay in all cases: NCI-60 one-dose screen, 48 h (100 = growth as untreated, 0 = no growth, -100 = all killed)
Details in all cases: 10 µM unless noted
NCI-H23 lung = system: NCI-H23 lung
NCI-H226 lung = system: NCI-H226 lung
NCI-H322M lung = system: NCI-H322M lung
HOP-62 NSCLC = system: HOP-62 NSCLC
NCI-H460 lung = system: NCI-H460 lung
HOP-92 NSCLC = system: HOP-92 NSCLC
NCI-H522 lung = system: NCI-H522 lung
A549/ATCC NSCLC = system: A549/ATCC NSCLC
786-0 renal = system: 786-0 renal
COLO 205 colon = system: COLO 205 colon

Row | SMILES | growth (NCI-H23 lung) | growth (NCI-H226 lung) | growth (NCI-H322M lung) | growth (HOP-62 NSCLC) | growth (NCI-H460 lung) | growth (HOP-92 NSCLC) | growth (NCI-H522 lung) | growth (A549/ATCC NSCLC) | growth (786-0 renal) | growth (COLO 205 colon)
1 | O=C(O)c1cn(C2CC2)c2cc(N3CCN(C(=O)CSc4nnc(-c5ccc(Cl)cc5)n4-c4ccccc4)CC3)c(F)cc2c1=O | 96.2% | 98.8% | 110% | 80.7% | 104% | 79.6% | 72.7% | 94.3% | 104% | 109%
2 | COc1ccc(-c2cc(-c3nnc(SCC(=O)Nc4ccc(/C(C)=N\O)cc4)n3-c3ccccc3)c3cc(OC)ccc3n2)cc1 | 86.4% | 86.1% | 79% | 79.4% | 83.9% | 78.4% | 35.1% | 51.2% | 83.5% | 93.6%
3 | COc1cccc(NC(=O)Nc2ccc(Oc3ncnc4[nH]c(C)c(C)c34)cc2)c1 | 70.7% | 105% | 105% | 97.5% | 61.3% | 110% | 57.8% | 79.7% | 109% | 102%
4 | CCCCOc1nc2ccc(C)cc2cc1/C=C/C(=O)/C=C/c1ccc2c(c1)OCO2 | 82.4% | 96.3% | 88% | 112% | 103% | 80.6% | 60.6% | 78.3% | 97.9% | 123%
5 | COc1cc(/C=C/C(=O)/C=C/c2cc3ccc(Cl)cc3[nH]c2=O)ccc1O | 61.2% | 80.1% | 92.2% | 114% | 53.3% | 77.4% | 66.4% | 79.8% | 30.8% | 105%
6 | CCc1c(C(=O)N[C@@H](C(=O)OCc2ccccc2)C(C)O)[nH]c2ccc(Cl)cc12 (stereo not given in full) | 80.1% | 21.7% | 75% | 65.8% | 13.8% | 74.5% | 77.1% | 69.6% | 11.1% | 48.7%
7 | C=C1C(=O)O[C@H]2[C@H]1CC/C(C=Nc1c(N)cc(F)cc1Br)=C\CC[C@@]1(C)O[C@@H]21 | 93.1% | 82.9% | 97.7% | 89.2% | 96.3% | 97.3% | 53.8% | 78.8% | 43.8% | 38.8%
8 | CC[C@H](Nc1ncnc2nc[nH]c12)c1nc2cccc(CC(=O)c3ccc(C(=O)NO)cc3)c2c(=O)n1-c1ccccc1 | 94.1% | 84.9% | 90.4% | 83.2% | 89.9% | 72.6% | 51.4% | 88.4% | 98.9% | 95.4%
9 | COc1ccc(NC(=O)c2ccc(Nc3ncnc4[nH]c(C)c(C)c34)cc2)cc1 | 102% | 106% | 101% | 108% | 98.4% | 111% | 97.4% | 94.8% | 101% | 115%
10 | O=C(O)c1ccc(-n2cc(/C=N/Nc3ccc(Cl)cc3Cl)c(-c3ccccc3)n2)cc1 | 84.5% | 88.6% | 103% | 92.2% | 102% | 106% | 78% | 97.1% | 97.5% | 96.7%
11 | CC(C)(C)c1ccc(O)c(Cc2cc(C(C)(C)C)ccc2O)c1 | 94.7% | 89.9% | 102% | 85.9% | 104% | -39.4% (active) | 87% | 92.4% | 94.2% | 110%
12 | O=C(Nc1cccc(-c2cccc(F)c2)c1)C1CCN(Cc2cccc3cccnc23)CC1 | 69.2% | 71.5% | 78.2% | 63.8% | 37% | 44.2% | 47.3% | 71.9% | 47.5% | -81% (active)
13 | COC1=CC2C=C(C3N(c4ccccc4)NC(=O)[C@@H]4CCCN34)C(=O)NC2C=C1 (stereo not given in full) | 89.7% | 105% | 93.5% | 93.1% | 110% | 124% | 87.6% | 107% | 99.5% | 111%
14 | CCOCc1cc(C(C)(C)C)ccc1O | 103% | 97.4% | 106% | 95.2% | 103% | 92.3% | 77.9% | 90.4% | 97.6% | 114%
15 | CCCCc1n(Cc2ccc3ccccc3c2)c2ccccc2[n+]1Cc1ccc2ccccc2c1 | -83.9% (active) | -72.7% (active) | -82.3% (active) | -76.8% (active) | -81.1% (active) | -70.7% (active) | -77.2% (active) | -72.3% (active) | -80.1% (active) | -66.9% (active)
16 | COc1ccc2nc(-c3ccc(Cl)cc3)cc(C(=O)N3N=C(c4ccc(N)cc4)CC3c3ccccc3)c2c1 (stereo not given) | 62% | 63.8% | 54% | 42.5% | 25.5% | 58.9% | 34.7% | 46.9% | 31.8% | 42.3%
17 | COc1ccc(/C=C/C(=O)Nc2ncnc3nc[nH]c23)cc1 | 97.7% | 104% | 101% | 109% | 99.2% | 106% | 81.1% | 92.9% | 95.6% | 115%
18 | CN(C)CCCn1c2c(c3cc(-c4cccc(S(N)(=O)=O)c4)ccc3c1=O)C(=O)c1ccccc1-2 | 57.4% | 77.8% | 77.3% | 53.1% | 14.1% | 104% | 44.9% | 64.7% | 30.6% | 59.1%
19 | COC(=O)c1cc2c3c(cc(O)c2[nH]1)N(C(=O)C1Cc2cc(OC)c(OC)c(OC)c2N1)CC3CCl (stereo not given) | -48.7% (active) | -35.1% (active) | -16.2% (active) | -54.7% (active) | -17.9% (active) | -35.9% (active) | -60.6% (active) | -21% (active) | -47.6% (active) | -70.4% (active)
20 | O=C(NC[C@H](O)CN1CCc2ccccc2C1)c1cc(NC2COC2)ncn1 | 99.7% | 108% | 93.6% | 92.8% | 97.8% | 112% | 92% | 93.4% | 92% | 92.4%
21 | Nc1ccccc1NS(=O)(=O)c1ccc(Cl)cc1 | 94.5% | 103% | 81.9% | 106% | 104% | 78.8% | 85.2% | 107% | 98% | 104%
22 | Cc1cccc(NC(=O)c2sc3nc4c(cc3c2N)CN(Cc2ccccc2)CC4)c1C | 51.3% | 60% | 40.4% | 32.3% | 12.5% | 35.2% | 11.3% | 31.1% | 31.9% | -0.373% (active)
23 | COc1ccccc1C(=O)/C=C/c1cc2cccc(OC)c2[nH]c1=O | -16.4% (active) | -22.1% (active) | 8.09% (active) | -8.85% (active) | -27.5% (active) | 10.6% | -72.7% (active) | 21.4% | 9.27% (active) | -49.7% (active)
24 | CCOC(=O)C(=Cc1c(-c2ccccc2)[nH]c2ccccc12)C(=O)OCC | 50.7% | 60.1% | 81.3% | 75.9% | 21.5% | -5.04% (active) | -33.7% (active) | 40.3% | 90.4% | 58.7%
25 | COc1cc(C(C)c2ccc3c(ccn3C)c2)cc(OC)c1OC (stereo not given) | 29.3% | 67.2% | 42.8% | 29.4% | 2.89% (active) | 48.2% | 11.3% | 16.3% | 22.6% | -56.6% (active)
26 | Cc1cnc(-c2ccc(-c3ccc(NC(=O)Nc4c(F)cc(F)cc4F)cc3F)c3c2C(=O)NC3)[nH]1 | 20.8% | 65.6% | 43.1% | 53.2% | -29.5% (active) | 70.8% | 37.2% | 45.2% | 23.1% | 20.5%
27 | C/C(=N\NC(=O)c1ccncc1)c1ccc(N)cc1 | 101% | 102% | 91.5% | 95.8% | 99.3% | 80.6% | 75.4% | 90.6% | 99% | 117%
